According to PubChem BioAssay AID777 (Sanford-Burnham Center for Chemical Genomics, 2007):
Among all 96,000 compounds or so, about 19,000 (20%) were called active.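 Rule for the calls: active = blocking of liver enzyme CYP2C9 beyond about 50% at 5 µM (limit read from the data); inactive = the rest.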 A selection follows.

biological target: Cytochrome P450 2C9 (Homo sapiens) (UniProt P11712); experiment: blockers of cytochrome P450 2C9 activity – biochemical, luminescence, ADME assay, primary screen (AID 777); details: CYP2C9 Supersomes, luciferin-H conversion, at 5 µM, active compounds read high
Sequence (P11712 whole entry, looked up): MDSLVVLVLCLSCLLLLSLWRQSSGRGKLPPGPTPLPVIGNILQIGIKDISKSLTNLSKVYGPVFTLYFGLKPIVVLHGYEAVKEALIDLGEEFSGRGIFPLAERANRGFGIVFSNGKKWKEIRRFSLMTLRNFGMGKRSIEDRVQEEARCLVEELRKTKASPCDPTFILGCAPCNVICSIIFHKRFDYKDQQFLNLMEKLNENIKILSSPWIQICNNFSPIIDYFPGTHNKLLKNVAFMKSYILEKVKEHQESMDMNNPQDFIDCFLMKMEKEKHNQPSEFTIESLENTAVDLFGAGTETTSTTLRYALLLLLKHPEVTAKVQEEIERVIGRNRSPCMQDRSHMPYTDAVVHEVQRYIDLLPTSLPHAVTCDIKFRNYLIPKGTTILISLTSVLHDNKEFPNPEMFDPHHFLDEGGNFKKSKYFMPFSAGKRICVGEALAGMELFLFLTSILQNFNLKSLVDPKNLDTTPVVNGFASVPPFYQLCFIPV

**Q.** Which inhibition does the source give for Cc1ccc(SCC(=O)c2sc(-c3ccccc3)nc2C)cc1 here?
**A.** 83.6% (active)

**Q.** With O=S(=O)(NCCNS(=O)(=O)c1ccccc1)c1ccccc1 as the molecule, how does the inhibition read?
**A.** 34.1% (inactive)

**Q.** For COC(=O)Cn1nc(-c2ccccc2)c2cc(Cl)ccc21, which inhibition is on record?
**A.** 25.2% (inactive)

**Q.** O=C(O)C1CC=CCC1C(=O)NCCc1ccccc1 (centres undefined) was tested. Which inhibition did it give?
**A.** -21.1% (inactive)

**Q.** With CCCCC(=O)N/N=C(\C)CC(=O)Nc1cc(Cl)ccc1OC as the molecule, how does the inhibition read?
**A.** -51.9% (inactive)

**Q.** Which inhibition does the source give for Fc1cnc(N2CCOCC2)nc1NCc1ccccc1 here?
**A.** -1.5% (inactive)

**Q.** For C=CCNC(=O)CCCC(=O)NCC=C, which inhibition is on record?
**A.** 8.2% (inactive)

**Q.** Which inhibition does the source give for Cc1cccc(N=C2NC(=O)CS2)c1C here?
**A.** 21.1% (inactive)

**Q.** Which inhibition does the source give for O=C(c1ccc(Cl)c(Cl)c1)N1CCCC1 here?
**A.** 7% (inactive)

**Q.** For Cc1ccc2c(c1)N(C(=O)CCC(=O)N1CCc3ccccc3C1)CCO2, which inhibition is on record?
**A.** 13.6% (inactive)

**Q.** CC(=O)c1ccc(Oc2cc(C)nc(-n3nc(C)cc3C)n2)cc1 was tested. Which inhibition did it give?
**A.** -5% (inactive)

**Q.** How did the inhibition turn out when N#Cc1nc(N)nc(N(c2ccccc2)c2ccccc2)n1 was run?
**A.** 19.9% (inactive)

**Q.** Cc1cccc(NC(=O)COc2ccc(Br)cc2C)n1 was tested. Which inhibition did it give?
**A.** -11% (inactive)

**Q.** Which inhibition does the source give for COc1cccc(C(=O)Nc2ccc(N3CCCC3)cc2)c1 here?
**A.** 11.9% (inactive)

**Q.** How did the inhibition turn out when CCSC1=C(C#N)C(=O)n2c1cc1c2CCCC1 was run?
**A.** -14.3% (inactive)

**Q.** With CCn1c(CSc2nncn2-c2ccc(OC)cc2)nc2cc(S(=O)(=O)N(C)C)ccc21 as the molecule, how does the inhibition read?
**A.** 50.1% (active)

**Q.** With Cc1nc(-c2ccccc2)sc1-c1nc(-c2ccccc2)ncc1S(=O)(=O)c1ccccc1 as the molecule, how does the inhibition read?
**A.** 37.8% (inactive)

**Q.** How did the inhibition turn out when CCOC(=O)N1CCN(C(=O)CN(C2CCCCC2)S(C)(=O)=O)CC1 was run?
**A.** 0.7% (inactive)

**Q.** With Cn1c(=O)c2c(ncn2CC(COCc2ccccc2Cl)OCc2ccccc2Cl)n(C)c1=O (centres undefined) as the molecule, how does the inhibition read?
**A.** 21.3% (inactive)

**Q.** How did the inhibition turn out when CC(C)N(C(=O)Cn1c(SCC(=O)N2CCN(c3ccccc3)CC2)nc2ccccc21)C(C)C was run?
**A.** 14.3% (inactive)

**Q.** CCOc1cc(S(=O)(=O)NC2CC(C)(C)NC(C)(C)C2)ccc1F was tested. Which inhibition did it give?
**A.** -1.2% (inactive)

**Q.** With COc1ccc(N2CCN(C(=O)CNC(=O)c3ccc(C(C)(C)C)cc3)CC2)cc1 as the molecule, how does the inhibition read?
**A.** 22.1% (inactive)

**Q.** With CC(C)c1ccc(NC(=O)CCN2C(=O)c3ccc([N+](=O)[O-])cc3C2=O)cc1 as the molecule, how does the inhibition read?
**A.** 14.3% (inactive)

**Q.** With CC(C(=O)Nc1ccc(F)c(F)c1F)N1CCCCCC1 (centres undefined) as the molecule, how does the inhibition read?
**A.** 13.7% (inactive)

**Q.** For COC(=O)[C@H](CCSC)NC(=O)Nc1ccc(OC)cc1, which inhibition is on record?
**A.** 7.5% (inactive)

**Q.** For COc1ccc2oc(=O)c(C(=O)N3CCCc4ccccc43)cc2c1, which inhibition is on record?
**A.** -44.4% (inactive)

**Q.** For CCS(=O)(=O)c1ccc2oc(SCC(=O)N3c4ccccc4CC3C)nc2c1 (centres undefined), which inhibition is on record?
**A.** 46.1% (inactive)

**Q.** How did the inhibition turn out when COc1ccc(C2C(C#N)=C(N)Oc3cc(N)ccc32)cc1OC (centres undefined) was run?
**A.** 85.7% (active)

**Q.** Which inhibition does the source give for O=S(=O)(N/N=C\c1cccn1-c1ccccc1)c1ccc2ccccc2c1 here?
**A.** -71.5% (inactive)

**Q.** O=C(CCS(=O)(=O)Cc1ccccc1F)NCCCN1CCCCC1 was tested. Which inhibition did it give?
**A.** -0.3% (inactive)

**Q.** O=C1CSC(c2ccc(Cl)cc2)N1 (centres undefined) was tested. Which inhibition did it give?
**A.** -1% (inactive)

**Q.** For O=C(CN1C2CCC1CC(NC(=O)C1CC1)C2)NCc1ccccc1 (centres undefined), which inhibition is on record?
**A.** -10.9% (inactive)

**Q.** COC(=O)c1ccc(C(=O)OC)c(NC(=S)N2CCCCC2)c1 was tested. Which inhibition did it give?
**A.** 14% (inactive)

**Q.** With CCCN(c1ccc(C(C)C)cc1)S(=O)(=O)c1c(C)[nH]c(=O)[nH]c1=O as the molecule, how does the inhibition read?
**A.** 21.6% (inactive)

**Q.** How did the inhibition turn out when O=C(Nc1cccc(NC(=O)N2CCN(c3ccccc3)CC2)c1)N1CCN(c2ccccc2)CC1 was run?
**A.** 54% (active)

**Q.** With CN(C)Cc1c(O)ccc2occ(C(O)c3ccccc3)c12 (centres undefined) as the molecule, how does the inhibition read?
**A.** -6.6% (inactive)

**Q.** COc1ccc(NC(=O)Cn2c(-c3ccc(OC)cc3)cn(-c3ccc(C)cc3)c2=O)cc1 was tested. Which inhibition did it give?
**A.** 10% (inactive)

**Q.** For COc1ccc(OCC(=O)NNC(=O)c2ccc(-c3ccccc3)cc2)cc1, which inhibition is on record?
**A.** -3.2% (inactive)

**Q.** How did the inhibition turn out when CCCCNC(=O)CSc1nccn1Cc1ccccc1 was run?
**A.** 23% (inactive)

**Q.** CC(C)(C)NS(=O)(=O)CC12CCC(CC1=O)C2(C)C (centres undefined) was tested. Which inhibition did it give?
**A.** 24% (inactive)

**Q.** How did the inhibition turn out when COC(=O)Nc1ccc(S(=O)(=O)N(C)CC(F)(F)C(F)F)cc1 was run?
**A.** 59.2% (active)

**Q.** Cc1oc2nc(SCC(=O)Nc3ccc(S(N)(=O)=O)cc3)nc(NC(=O)c3ccccc3)c2c1C was tested. Which inhibition did it give?
**A.** 15% (inactive)

**Q.** With COc1cccc(-c2nc3cc(C)ccc3o2)c1 as the molecule, how does the inhibition read?
**A.** 53.3% (active)

**Q.** How did the inhibition turn out when COc1cc(C2C(C#N)=C(C)NC3=C2C(=O)CC(C)(C)C3)ccc1O (centres undefined) was run?
**A.** 58.5% (active)

**Q.** Which inhibition does the source give for O=C(NCc1ccccc1)C1CCCN(S(=O)(=O)c2cccs2)C1 (centres undefined) here?
**A.** 81.9% (active)

**Q.** For Cc1noc(C)c1COC(=O)c1cc2ccccc2cc1O, which inhibition is on record?
**A.** 91.6% (active)

**Q.** For CC(=O)Nc1ccc(S(=O)(=O)N2CCN(CCCOc3cc(C)ccc3C)CC2)cc1, which inhibition is on record?
**A.** 83.6% (active)

**Q.** Cc1ccc(C(c2nnnn2CS(=O)(=O)c2ccc(C)cc2)N2CCC(C(N)=O)CC2)cc1 (centres undefined) was tested. Which inhibition did it give?
**A.** 6.2% (inactive)

**Q.** Which inhibition does the source give for COc1ccc(-c2nn3c(-c4ccccc4)nnc3s2)cc1OC here?
**A.** 6.9% (inactive)

**Q.** With CCCCNC(=O)CSc1nnc(-c2ccco2)n1C as the molecule, how does the inhibition read?
**A.** 44.2% (inactive)

**Q.** With CC(C)c1cc(C(=O)O)n[nH]1 as the molecule, how does the inhibition read?
**A.** 1.1% (inactive)

**Q.** COc1cc(C(=S)N2CCOCC2)cc(OC)c1OC(=O)c1cc([N+](=O)[O-])c(C)c([N+](=O)[O-])c1 was tested. Which inhibition did it give?
**A.** 5.7% (inactive)

**Q.** For COc1ccccc1OCCNc1cc(N2CCOCC2)ccc1[N+](=O)[O-], which inhibition is on record?
**A.** 55.8% (active)

**Q.** CSc1nnc(CNC(=O)c2ccccc2)n1-c1ccc(F)cc1 was tested. Which inhibition did it give?
**A.** -3.4% (inactive)

**Q.** For Cn1c(=O)c2c(nc(OCc3cccnc3)n2Cc2ccccc2)n(C)c1=O, which inhibition is on record?
**A.** 52.4% (active)

**Q.** For Cc1ccc(Oc2nc3ccccc3n3c(C)nnc23)cc1, which inhibition is on record?
**A.** 13.5% (inactive)

**Q.** Which inhibition does the source give for O=C(Nc1ccc(Cl)cc1)c1cc2nc(C3CC3)cc(C(F)(F)F)n2n1 here?
**A.** -1.8% (inactive)

**Q.** How did the inhibition turn out when CC(C)C(NC(=O)c1cccc(S(=O)(=O)N2CCOCC2)c1)C(=O)NCCc1ccccn1 (centres undefined) was run?
**A.** -17.7% (inactive)

**Q.** With CC1CC(c2ccccc2)n2nc(NC(=O)c3cccs3)nc2N1 (centres undefined) as the molecule, how does the inhibition read?
**A.** 0.9% (inactive)

**Q.** How did the inhibition turn out when CCc1c(C)sc(NC(=O)OC)c1C(=O)N1CCOCC1 was run?
**A.** -10.7% (inactive)

**Q.** Which inhibition does the source give for Cc1ccc(Cc2cncc(O)c2)cc1S(=O)(=O)O here?
**A.** 0.1% (inactive)

**Q.** For CC(=O)c1ccc2c(ccc3ccccc32)c1, which inhibition is on record?
**A.** 40.7% (inactive)

**Q.** For O=C(NCc1ccccc1)[C@@H]1CSC2c3ccccc3C(=O)N21 (some centres undefined), which inhibition is on record?
**A.** 67.1% (active)

**Q.** How did the inhibition turn out when Cc1cccc(N(CC(=O)N=Nc2c(O)[nH]c3ccccc23)S(C)(=O)=O)c1C was run?
**A.** 44.2% (inactive)
